Whole data set: some 68,000 sequences, median “fluorescence intensity (a.u.)” near 9,100, cut for the highest 2% near 16,000. This excerpt belongs to a sample that is enriched for the highest values.

Chain of OsWRKY34 (Q0JBA9 entry or part of it): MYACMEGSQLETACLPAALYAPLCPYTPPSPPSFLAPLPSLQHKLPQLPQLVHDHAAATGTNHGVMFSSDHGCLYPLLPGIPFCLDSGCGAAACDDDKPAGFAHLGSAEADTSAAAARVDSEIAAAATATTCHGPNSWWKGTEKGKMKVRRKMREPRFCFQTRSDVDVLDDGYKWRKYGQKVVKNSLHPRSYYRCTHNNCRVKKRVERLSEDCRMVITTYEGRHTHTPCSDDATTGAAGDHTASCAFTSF

The target in the test is OsWRKY34 (Oryza sativa, UniProt Q0JBA9 1-250). The test is described as follows: protein-binding microarray (RPBM); PBS, 2% BSA, 51.3 ng/ul salmon testes DNA, 50 uM zinc acetate, 200 nM TF, 25 C, 1 h; high values mean tight binding. Particulars: protein: recombinant; tags: N-terminal polyhistidine and DsRed monomer fusion (pET32a); label: CyDye5-dUTP incorporated in the synthesized complementary strand; 3' TTTTT single-stranded linker to array surface; dsDNA, one strand shown. An outline of the steps:
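Using Ni–NTA, transcription factors fused N-terminally to polyhistidine and DsRed were purified after expression in E. coli BL21-CodonPlus. These were incubated at 200 nM with a blocked, double-stranded custom Agilent array for 1 h at 25 °C in a buffer containing 50 µM zinc acetate, and the array was washed. The binding signal is per-feature fluorescence intensity (arbitrary units) on an Axon 4000B scanner.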
In the case of “CCTCTCGGGCGCCTCTCCTCTCCATCATTCCTCCCACTGCCGGAGTCACCTAGTGCAG”, the binding signal was 9880 fluorescence intensity (a.u.). To “ATGTAAGTCATTCTAGCATTTTTTACATTCATATTGATGTCGGAGTCACCTAGTGCAG” belongs 9380 fluorescence intensity (a.u.); to “CTCCCTCGTCTTTCTGCTGGCCACCACCCTCCCCGTCTTCCGGAGTCACCTAGTGCAG”, 12300 fluorescence intensity (a.u.); to “TCCATCACTAGCTATTTTGGTACTTTCATCTACTTATTACCGGAGTCACCTAGTGCAG”, 8340 fluorescence intensity (a.u.). For the sequence “GGCGGATTTCGGTTTCTTCGTGTGTTTGTTGGTTGCGTTGCGGAGTCACCTAGTGCAG”, the binding signal is 12700 fluorescence intensity (a.u.).

As to “TTTTGCGCGGATGGCCCTTTACTTTTCCCCTCTTGTCCTCCGGAGTCACCTAGTGCAG”, the binding signal is 10400 fluorescence intensity (a.u.). To “CTGCGGCCCGGCGGGAGTGGGAGGGGCGGCGGGCCGGACCCGGAGTCACCTAGTGCAG” belongs 9720 fluorescence intensity (a.u.); to “ATTTTGCCCCTTGTTGATCACCACAGAAGAACATGTGCTACGGAGTCACCTAGTGCAG”, 9790 fluorescence intensity (a.u.); to “GGCGGCGCGGGTTTAGCGGGATGGGGAGGCGGCGAGTGGCCGGAGTCACCTAGTGCAG”, 8140 fluorescence intensity (a.u.). To “GTCGGGTTCGGGTACTGTTGATGCTGATCGAGATGGTCCTCGGAGTCACCTAGTGCAG” belongs 8650 fluorescence intensity (a.u.); to “TATATATATATATATATATATATATATATATATAAGCGTCCGGAGTCACCTAGTGCAG”, 11300 fluorescence intensity (a.u.); to “CTTCTGCTTCTGGTTCTGGTTCGCCTTCCTAGTTCCTACCCGGAGTCACCTAGTGCAG”, 8330 fluorescence intensity (a.u.). The value for “ATATGTTGTTTGACTTTTTTCATAGTCAGAAGTCTATTGGCGGAGTCACCTAGTGCAG” was 19000 fluorescence intensity (a.u.); that for “GGATCGCGTGGTTTGTGTCGTGTCTTTGCATACGGCGACACGGAGTCACCTAGTGCAG” was 8300 fluorescence intensity (a.u.). For the sequence “AACGGCAGCAGATCCACCAAACCCCACACCCTCTCCAAATCGGAGTCACCTAGTGCAG”, the binding signal was 8600 fluorescence intensity (a.u.). The value for “AGTACTACTACTACTACATACAGCTGCCTTTGCTTAGCTCCGGAGTCACCTAGTGCAG” was 9580 fluorescence intensity (a.u.); that for “CTTGGTTTTCTTGATTTCTTGGGTTCTTGGCTACTGGGGCCGGAGTCACCTAGTGCAG” was 9490 fluorescence intensity (a.u.); that for “GGGTGACGGGAGCAGCGGCGCGCGGGTGGTGGGGCTTGGACGGAGTCACCTAGTGCAG” was 10700 fluorescence intensity (a.u.). The value for “CTTGGGTTGGGCGGGAACTTGGGGAGGAATTATGGACTATCGGAGTCACCTAGTGCAG” was 16800 fluorescence intensity (a.u.); that for “GGTTTCGGTCTCGGTTTTTTCGGTTCGGTTCTTCGGTTCGCGGAGTCACCTAGTGCAG” was 9660 fluorescence intensity (a.u.). To “GGCCGGGGAGGGAGGGGCGCCGTCGTCCTGCTGCATCCTGCGGAGTCACCTAGTGCAG” belongs 20700 fluorescence intensity (a.u.); to “GATATTTTGCTTGTATTGTTCGACCACTCGTCTTATTAAACGGAGTCACCTAGTGCAG”, 8040 fluorescence intensity (a.u.); to “ACCACTCCACGCGCCTATATCACCACACGTCACGCTTCCACGGAGTCACCTAGTGCAG”, 16700 fluorescence intensity (a.u.).

As to “GCATCCTAACATCCCGCCGAAGGACCTTTTCAACCTCATCCGGAGTCACCTAGTGCAG”, the binding signal is 8300 fluorescence intensity (a.u.).

In the case of “TTCACAATGTAAGCCATTCTAGCATTTTCCATATTTATATCGGAGTCACCTAGTGCAG”, the binding signal was 8240 fluorescence intensity (a.u.).

For “CGCCGCCGCTCCAGCTCCAGCCGCCCGTGCTCCCTCGCGGCGGAGTCACCTAGTGCAG”, the binding signal was 8200 fluorescence intensity (a.u.).

For “AGGTGGTGTAGCGCGCGCGGGTGGGGTTGGGTTACGTGGTCGGAGTCACCTAGTGCAG”, the binding signal was 15600 fluorescence intensity (a.u.).

As for “CCATTACCAGAACAGAACAGCAGGTTTTAACCTAACATTCCGGAGTCACCTAGTGCAG”, the binding signal is 8110 fluorescence intensity (a.u.). Turning to “CTCAGTCGACCAATCGTTGATCGCCACGTCGGCTGTTCTTCGGAGTCACCTAGTGCAG”, the binding signal is 8350 fluorescence intensity (a.u.).

“TTCTTGCCGGAGGAGGGGCAGGGGAGGGAGCCGGGCGGGACGGAGTCACCTAGTGCAG”: the binding signal is 23500 fluorescence intensity (a.u.). The value for “GGGCGTGGTGGTGGTGGTGGTGGTTATACGGTTTTCGGTTCGGAGTCACCTAGTGCAG” was 25900 fluorescence intensity (a.u.). Regarding “CACCGTTGATTTTTTTAAATATGTTTGACCGTTCGTTTTACGGAGTCACCTAGTGCAG”, the binding signal was 12000 fluorescence intensity (a.u.). The value for “AGATGGTGTTTGGATGGGAGGGATTTATTTTAGTCCCTCTCGGAGTCACCTAGTGCAG” was 10200 fluorescence intensity (a.u.); that for “CTGAAGATTGGATCTAAACTTTGTATCTAAACACAGCCATCGGAGTCACCTAGTGCAG” was 64300 fluorescence intensity (a.u.); that for “GCTAAATACCAGCGAAGCAGTCGCCCGCGCAAACGCGCGCCGGAGTCACCTAGTGCAG” was 8220 fluorescence intensity (a.u.). For “CCATTGTTTTCTTCTTGTCCTTTTAGAGATGTTGGGTACACGGAGTCACCTAGTGCAG”, the binding signal is 8240 fluorescence intensity (a.u.). To “ATTATATGCTAATTACTTTCTCGTTTTACGTACACCAACTCGGAGTCACCTAGTGCAG” belongs 8420 fluorescence intensity (a.u.); to “GGTGAGCTCTCTTTAATGCATATACACAGCAGCCTATTGCCGGAGTCACCTAGTGCAG”, 8440 fluorescence intensity (a.u.).

As for “TGATGTGTGGGTGGTGGTGGTGGTGTGCCTTGTGTAGGTACGGAGTCACCTAGTGCAG”, the binding signal was 20800 fluorescence intensity (a.u.). The value for “GCGGTGGTGGTGGGCTTAGTGGAGGCGGAGGCGGCTGAGGCGGAGTCACCTAGTGCAG” was 17400 fluorescence intensity (a.u.); that for “CACCTCGCGCCGCGCCCCATCCTTATCGTCATGACACGCCCGGAGTCACCTAGTGCAG” was 8810 fluorescence intensity (a.u.). To “TTCGGTTGGGTGGAGGAAGCGCGGGTGAAAAAGGTGGGGACGGAGTCACCTAGTGCAG” belongs 10600 fluorescence intensity (a.u.); to “TCAAACGATGCCATTCACCACGTGCCACTTTATATCAAACCGGAGTCACCTAGTGCAG”, 11700 fluorescence intensity (a.u.); to “AAAAACGTCTCAATTGTAAGCTCACTATCTAACAATTTTCCGGAGTCACCTAGTGCAG”, 11200 fluorescence intensity (a.u.). The value for “GTACTATGTATTGTCCCATCGTTGTATAGGTTGGTTTTTTCGGAGTCACCTAGTGCAG” was 8240 fluorescence intensity (a.u.); that for “CTTCTCTTACCTCGGTGGGTGCTTAATGTGCTGGTTTGAACGGAGTCACCTAGTGCAG” was 8740 fluorescence intensity (a.u.); that for “GGATTTCCTGGGCGGGCGGGGCGCGGATAAGGGGTGTGTGCGGAGTCACCTAGTGCAG” was 17000 fluorescence intensity (a.u.).

Take “CCGGGTCACACATCCCCTCATACTCGGGCCTTGTTTAGTTCGGAGTCACCTAGTGCAG”: the binding signal was 8740 fluorescence intensity (a.u.). To “TTTGGGCCGGGTTTTTGGTTTCTTCCTTTTTTTTTCTGGGCGGAGTCACCTAGTGCAG” belongs 12600 fluorescence intensity (a.u.).

For “CCCACATCAAAACCTTGAATTTTCACAGTTTCTTGCATTTCGGAGTCACCTAGTGCAG”, the binding signal is 9890 fluorescence intensity (a.u.). For the sequence “ATGCCGCTCTATCTCTCTCTCTCTCTCTCTCTCTCTCTCTCGGAGTCACCTAGTGCAG”, the binding signal is 9760 fluorescence intensity (a.u.).

With “CCCATTATTTTTTATACCTTTATTTATCTTCTGTGTTTTTCGGAGTCACCTAGTGCAG”, the binding signal was 13500 fluorescence intensity (a.u.). To “ATCTGCCTAACGTAAAATGCACTATATTCTGTTTTGTTCTCGGAGTCACCTAGTGCAG” belongs 8370 fluorescence intensity (a.u.).

Regarding “TGCTTAGTTGCCCTACAACCTTTTTACAGGCTATATTTATCGGAGTCACCTAGTGCAG”, the binding signal is 8110 fluorescence intensity (a.u.).

Values taken from PMC7819943, “Rice protein-binding microarrays: a tool to detect cis-acting elements near promoter regions in rice”.
